# Data reported in article PMC5540273 (PLoS ONE, 2017).
# Columns and labels:
# Settings in all cases: concentration: 1 μM, replicates: in singlicate; n = 1
# CHEK1 = tested on: CHEK1
# CHEK2 = tested on: CHEK2
# CIT = tested on: CIT
# CLK1 = tested on: CLK1
# CLK2 = tested on: CLK2
# CLK3 = tested on: CLK3
# CLK4 = tested on: CLK4
# CSF1R-autoinhibited = tested on: CSF1R-autoinhibited
# CSF1R = tested on: CSF1R
# CSK = tested on: CSK
# CSNK1A1L = tested on: CSNK1A1L
# CSNK1A1 = tested on: CSNK1A1
# CSNK1D = tested on: CSNK1D
# CSNK1E = tested on: CSNK1E
# CSNK1G1 = tested on: CSNK1G1
# CSNK1G2 = tested on: CSNK1G2
# CSNK1G3 = tested on: CSNK1G3
# CSNK2A1 = tested on: CSNK2A1
# CSNK2A2 = tested on: CSNK2A2
# CTK = tested on: T1, CTK
# T1 construct: gene MATK
# 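Note: KINOMEscan kinase panel screen.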
SMILES,%Inh (CHEK1),%Inh (CHEK2),%Inh (CIT),%Inh (CLK1),%Inh (CLK2),%Inh (CLK3),%Inh (CLK4),%Inh (CSF1R-autoinhibited),%Inh (CSF1R),%Inh (CSK),%Inh (CSNK1A1L),%Inh (CSNK1A1),%Inh (CSNK1D),%Inh (CSNK1E),%Inh (CSNK1G1),%Inh (CSNK1G2),%Inh (CSNK1G3),%Inh (CSNK2A1),%Inh (CSNK2A2),%Inh (CTK)
N#Cc1ccc(-c2cc(-c3c[nH]nc3-c3ccccn3)ccn2)cc1 [GW693028],0%,0%,35%,22%,8%,0%,38%,0%,20%,0%,12%,19%,62%,32%,8%,0%,8%,0%,5%,0%
c1ccc(-c2cc(-c3c[nH]nc3-c3ccccn3)ccn2)cc1 [GW576604],0%,6%,27%,5%,12%,0%,11%,26%,0%,0%,0%,0%,38%,15%,0%,1%,3%,0%,15%,0%
Cl.Nc1ncnc2occ(-c3ccc(NC(=O)Nc4cc(C(F)(F)F)ccc4F)cc3)c12 [SB-707548],6%,45%,82%,69%,11%,13%,69%,90.7%,99.9%,20%,11%,10%,32%,25%,16%,0%,32%,0%,0%,4%
COc1ccc(Nc2nccc(N3CCC(NC(=O)Nc4cccc(C(C)=O)c4)C3)n2)cc1 (centres unmarked) [GSK1379731],0%,0%,0%,5%,0%,5%,2%,0%,0%,0%,4%,0%,0%,39%,0%,0%,0%,0%,0%,0%
CSc1ccc(-c2cc3ncnc(SCC(=O)O)c3s2)cc1,0%,2%,1%,0%,0%,0%,0%,17%,18%,0%,11%,21%,0%,0%,1%,0%,0%,22%,17%,14%
Cc1ccc(NC(=O)c2ccnc(N3CCN(C)CC3)c2)cc1-c1ccc(C(=O)NCC2CC2)cc1 [GW775604],0%,15%,0%,0%,0%,0%,0%,0%,22%,0%,0%,0%,0%,24%,0%,0%,0%,0%,7%,0%
N#Cc1c(N2CCOCC2)sc(-c2ccn[nH]2)c1-c1ccc(Cl)cc1,15%,15%,24%,6%,0%,16%,0%,8%,34%,17%,0%,17%,0%,15%,0%,0%,10%,34%,14%,3%
Cn1cc(-c2ccc3c(c2)CCN3C(=O)Cc2ccccc2Cl)c2c(N)ncnc21 [GSK2608885],35%,4%,65%,25%,0%,1%,0%,0%,99.8%,97.6%,0%,0%,11%,87%,25%,3%,20%,0%,8%,18%
NS(=O)(=O)c1cccc(-c2ccc3ncc(N4CCOCC4)nc3c2)c1 [GSK1535721],0%,37%,7%,11%,12%,0%,18%,8%,0%,0%,0%,0%,16%,0%,12%,0%,19%,4%,18%,0%
O=C(NCCNc1ccnc(Nc2ccc(F)cc2)n1)Nc1ccccc1F [GSK1379880],11%,0%,47%,24%,0%,2%,0%,0%,9%,0%,16%,0%,11%,9%,1%,0%,16%,0%,3%,0%
